Experimental findings from PubChem BioAssay (Tox21) are described below.

Assay [1] in a line: qHTS assay to identify small molecule antagonists of the estrogen related receptor (ERR) signaling pathway from Tox21 library - cell viability counter screen (AID 1224834). Also: nearly all actives have a fitted effect of over 30% in size. Put shortly: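 Compounds in DMSO were pinned onto ERR cells that had been incubated for 6 h, and the plates were held at 37 C for 17.5 h. CellTiter-Fluor reagent was then added and fluorescence was measured after 30 min.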
For orientation: In qHTS, concentration-response curves come from the screen itself.

Assay [2] has as its target Luciferin 4-monooxygenase (Photinus pyralis) (UniProt P08659). The experiment in a line: qHTS assay to identify small molecule inhibitors of firefly luciferase (AID 1224835). Also: nearly all actives have a fitted effect of over 25% in size. Also: potency is read from the fitted curve at half-maximal effect. Put shortly:
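Quantitative HTS format; KM concentrations of both substrates. Purified P. pyralis FLuc activity quantified from luminescence images.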

Assay [3] in a line: qHTS assay to identify small molecule agonists of the constitutive androstane receptor (CAR) signaling pathway - cell viability counter screen (AID 1224836). Also: series mostly up to about 92 µM; nearly all actives have a fitted effect of over 45% in size. Put shortly:
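23 h treatment, 37 C, 5% CO2. Cell line: HepG2 stably expressing hCAR with a CYP2B6-2.2kb construct. Co-treatment: PK11195, 0.75 uM final. Read-out: CellTiter-Fluor fluorescence intensity.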

The nature of assay [4]: qHTS assay to identify small molecule antagonists of the constitutive androstane receptor (CAR) signaling pathway - cell viability counter screen (AID 1224837). Also: series mostly up to about 92 µM; nearly all actives have a fitted effect of over 45% in size. Put shortly: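 Cells are seeded, rested 4 hr at 37 C/5% CO2, dosed with compound (15-point series) and 50 nM CITCO, incubated a further 23 hr, and then CellTiter-Fluor reagent is added before fluorescence is read. The line is HepG2 with stable hCAR and CYP2B6-2.2kb.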

Assay [5] concerns the target Nuclear receptor subfamily 1 group I member 3 (Homo sapiens) (UniProt Q14994). The experiment in a line: qHTS assay to identify small molecule antagonists of the constitutive androstane receptor (CAR) signaling pathway (AID 1224838).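 Also: HepG2 cells stably expressing hCAR with CYP2B6 luciferase reporter stimulated by CITCO; nearly all actives have a fitted effect of over 40% in size.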 Put shortly: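 Luminescence from a CYP2B6-2.2kb promoter reporter in hCAR-expressing HepG2 cells reflects CAR signaling. Cells received compounds at 15 concentrations and 50 nM CITCO (final), then incubated 24 h at 37 C/5% CO2.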

Assay [6] shares this target. The experiment in a line: qHTS assay to identify small molecule agonists of the constitutive androstane receptor (CAR) signaling pathway (AID 1224839). Also: nearly all actives have a fitted effect of over 15% in size. Also: potency is read from the fitted curve at half-maximal effect. Put shortly:
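Compounds tested at 15 concentrations on HepG2 cells stably harbouring hCAR and CYP2B6-2.2kb reporter constructs, co-treated with PK11195 (0.75 uM final), 24 h at 37 C; luminescent reporter signal quantified.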

Assay [7] is described as follows: qHTS assay to identify small molecule antagonists of the estrogen related receptor signaling pathway with the pleiotropic PPARgamma coactivator (PGC) from Tox21 10K library - cell viability counter screen (AID 1224840; active = well fitted cell-killing curve with a large enough effect in the repeat runs, not every such curve was filed as active; also: nearly all actives have a fitted effect of over 40% in size). Put shortly:
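Cell viability is measured by CellTiter-Fluor fluorescence in PGC/ERR cells that receive compounds after a 6-hour attachment period and are then incubated 17.5 hours at 37 C.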

Assay [8] in a line: qHTS assay to identify small molecule agonists of the estrogen related receptor signaling pathway with the pleiotropic PPARgamma coactivator (PGC) (AID 1224823). Put shortly: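 Luminescence from One-Glo reagent (30 min, room temperature) was read after 18 h compound treatment at 37 C of PGC/ERR cells plated 6 h beforehand; compounds delivered in DMSO by pin tool.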
Assay [9] is described as follows: qHTS assay to identify small molecule antagonists of the estrogen related receptor signaling pathway with the pleiotropic PPARgamma coactivator (PGC) from Tox21 10K library (AID 1224841; call rule not given here; also: actives are mostly falling curves and most rising ones were filed inactive; nearly all actives have a fitted effect of over 50% in size; also: potency is read from the fitted curve at half-maximal effect). Put shortly: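 Cells stably carrying the PGC/ERR reporter, seeded at 2,000 per well, received pin-transferred compounds 6 h post-plating. Exposure lasted 18 h at 37 C. Signal: One-Glo luminescence.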

Assay [10] is described as follows: qHTS assay to identify small molecule agonists of the estrogen related receptor signaling pathway with the pleiotropic PPARgamma coactivator (PGC) from Tox21 10K library (AID 1224842). Also: nearly all actives have a fitted effect of over 15% in size. Put shortly: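 PGC/ERR reporter cells (NTP line) were seeded 2,000 per well, rested 6 h at 37 C/5% CO2, then pin-dosed with compounds in DMSO for 18 h at 37 C; luciferase read by One-Glo luminescence after 30 min at room temperature.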

Records with an inconclusive call do not appear. Unmarked numbers belong to inactive results. Activity calls are given as the source filed them. Unless noted, calls follow the shape of the dose curve; as a rule, active = well fitted curve in the direction sought with a large enough effect in the repeat runs; inconclusive = weak or mixed curves; inactive = no such curve, though single readings can be large; an effect the other way counts as inactive or inconclusive.

Chain of Luciferin 4-monooxygenase (Photinus pyralis) (P08659 whole entry, looked up): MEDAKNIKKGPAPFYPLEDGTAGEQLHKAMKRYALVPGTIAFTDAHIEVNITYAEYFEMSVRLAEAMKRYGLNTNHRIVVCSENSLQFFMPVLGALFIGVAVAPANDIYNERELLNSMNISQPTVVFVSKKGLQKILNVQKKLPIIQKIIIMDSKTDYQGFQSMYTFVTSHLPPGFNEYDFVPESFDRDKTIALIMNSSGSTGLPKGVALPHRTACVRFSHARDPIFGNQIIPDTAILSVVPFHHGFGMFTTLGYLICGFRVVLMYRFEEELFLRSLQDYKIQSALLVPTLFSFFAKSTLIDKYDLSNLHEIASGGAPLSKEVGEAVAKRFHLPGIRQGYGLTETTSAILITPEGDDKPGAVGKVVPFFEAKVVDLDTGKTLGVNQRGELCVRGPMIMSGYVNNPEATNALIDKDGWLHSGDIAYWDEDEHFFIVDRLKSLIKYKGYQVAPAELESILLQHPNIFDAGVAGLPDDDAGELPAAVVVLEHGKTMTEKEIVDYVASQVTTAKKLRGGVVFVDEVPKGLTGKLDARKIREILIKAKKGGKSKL
Chain of Nuclear receptor subfamily 1 group I member 3 (Homo sapiens) (Q14994 whole entry, looked up): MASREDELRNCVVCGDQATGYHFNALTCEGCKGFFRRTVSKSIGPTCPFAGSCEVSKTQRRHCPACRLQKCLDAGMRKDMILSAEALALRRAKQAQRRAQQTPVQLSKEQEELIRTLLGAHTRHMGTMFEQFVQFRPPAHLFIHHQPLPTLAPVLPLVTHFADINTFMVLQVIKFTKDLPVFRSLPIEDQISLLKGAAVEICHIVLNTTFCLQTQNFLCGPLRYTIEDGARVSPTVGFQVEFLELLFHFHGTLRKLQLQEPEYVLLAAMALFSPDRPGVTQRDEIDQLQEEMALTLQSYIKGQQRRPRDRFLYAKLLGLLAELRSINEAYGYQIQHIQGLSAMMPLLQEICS

Consider `O=C=Nc1ccc(Cl)cc1`, for which the Potency entry in assay [1], in [3], in assay [4], in assay [5] and in assay [7] was “inactive” each time. Further, the values for the Potency in [2] and in assay [6] were 5.64 µM (active) and 6.86 µM (active), respectively.

In the case of `COC(=O)c1cncn1C(C)c1ccccc1` (configuration not stated), the Potency result in assay [1], in assay [2], in [3], in assay [4], in assay [5] and in [6] was “inactive” in each case.

For the compound `c1ccc(CN2CCNCC2)cc1`, the Potency result in [1], in [2], in assay [3], in assay [4], in assay [5] and in assay [6] was “inactive” in each case. Also, the Potency result in assay [7] is “inactive”.

Turning to `O=C(O)c1ccccc1C(=O)Nc1cccc2ccccc12`, the Potency result in assay [1], in assay [2], in [3], in [4], in assay [5] and in [7] was “inactive” throughout. In addition, the Potency in assay [6] is 30.6 µM (active).

In the case of `c1ccc(C2CC2)c(OCC2=NCCN2)c1`, the compound was called inactive in [8]. Besides, the Potency result in assay [2], in assay [4], in assay [7], in assay [9] and in assay [10] was “inactive” in each case.

For the compound `CCOc1nc(F)cc2nc(S(=O)(=O)Nc3c(Cl)cccc3Cl)nn12`, the Potency result in assay [1], in assay [2], in assay [3], in assay [4], in [5] and in assay [6] was “inactive” throughout. Also, the Potency entry in assay [7] is “inactive”.

For `Cn1cc[n+](C)c1` (tested in a mixture with another compound), the Potency entry in [1], in assay [2], in [3], in assay [4], in [5] and in assay [6] was “inactive” in each case.

`NNC(=O)c1cccnc1`: the Potency result in assay [1], in [2], in assay [3], in [4], in [5] and in assay [7] was “inactive” each time.

In the case of `c1ccoc1`, the Potency entry in [1], in assay [2], in [3], in assay [4] and in assay [7] was “inactive” each time.

On to `C=CC(=O)OCC(C)O` (configuration not stated), for which the Potency entry in assay [1], in [2], in assay [3], in [4], in assay [5] and in [6] was “inactive” in each case. Moreover, the Potency entry in assay [7], in [9] and in assay [10] was “inactive” in each case.

Take `ClCC(Br)CBr` (configuration not stated): the Potency entry in [1], in [2], in [3], in assay [4] and in assay [7] was “inactive” in each case.

Regarding `O=C(O)C(F)(F)C(F)(F)C(F)(F)C(F)(F)C(F)(F)C(F)(F)C(F)(F)C(F)(F)C(F)(F)F`, the Potency result in assay [1], in [2], in assay [3], in assay [4], in assay [5] and in assay [6] was “inactive” throughout. The Potency entry in assay [7], in assay [9] and in [10] was “inactive” in each case.

Take `C=CCOC(C)=O`: the Potency entry in assay [1], in [2], in assay [3], in assay [4] and in assay [7] was “inactive” each time.

In the case of `Cn1sc(Cl)cc1=O`, the Potency result in assay [1], in assay [2], in [3], in [4], in [5] and in assay [6] was “inactive” each time. The Potency result in [7], in assay [9] and in assay [10] was “inactive” throughout.

With `C=CC(=O)OCC(C)C`, the Potency result in [1], in assay [2], in assay [3], in [4], in [5] and in [6] was “inactive” in each case. Moreover, the Potency entry in [9] and in [10] was “inactive” in each case.

For the compound `CNC(C)Cc1ccccc1OC` (configuration not stated), the Potency entry in assay [1], in [2], in assay [3], in [4], in [5] and in [6] was “inactive” in each case. Also, the Potency entry in assay [7] is “inactive”.

`O=C1c2ccccc2C(=O)C1C(=O)C(c1ccccc1)c1ccccc1`: the Potency entry in assay [1], in [2], in assay [3], in assay [4], in assay [5] and in [6] was “inactive” throughout. Moreover, the Potency entry in assay [7] and in assay [10] was “inactive” each time.

In the case of `C[C@@H]1CC[C@H]2[C@@H](C)C(=O)O[C@@H]3O[C@@]4(C)CC[C@@H]1[C@]32OO4`, the Potency entry in assay [1], in assay [2], in assay [3], in assay [4], in assay [5] and in assay [10] was “inactive” in each case. Besides, the Potency in assay [9] is 1.88 µM (active).

For the compound `CN1C(=O)NC(=O)C(C)(C2=CCCCC2)C1=O` (configuration not stated), the Potency entry in assay [1], in [2], in assay [3], in [4], in assay [6] and in assay [7] was “inactive” each time.

Regarding `O=C(O)CC(Cl)C(=O)O` (configuration not stated), the Potency result in assay [1], in assay [2], in [3], in assay [4], in assay [5] and in [6] was “inactive” throughout. Also, the Potency result in assay [7], in assay [9] and in assay [10] was “inactive” each time.

Regarding `C=CC(=O)OC(C)(C)C`, the Potency result in assay [1], in assay [2], in assay [3], in [4], in assay [5] and in assay [6] was “inactive” each time. In assay [7], the Potency result is “inactive”.

On to `Clc1cccc2ccccc12`, for which the Potency result in assay [1], in assay [2], in assay [3], in [4], in assay [5] and in assay [6] was “inactive” throughout. Moreover, the Potency entry in assay [7] was “inactive”.

Turning to `CCCN(CC1CC1)c1c([N+](=O)[O-])cc(C(F)(F)F)cc1[N+](=O)[O-]`, the Potency entry in assay [1], in assay [2], in [3], in assay [4], in [5] and in assay [7] was “inactive” each time.

As to `NC(=O)C(Cl)(Cl)Cl`, the Potency result in [1], in [2], in assay [3], in [4], in [5] and in assay [6] was “inactive” in each case. For the same compound, the Potency result in assay [7] was “inactive”.

Turning to `CC(=O)C(C)(C)C`, the Potency entry in assay [1], in [2], in assay [3], in assay [4], in assay [5] and in assay [6] was “inactive” each time. For the same compound, the Potency result in [9] and in assay [10] was “inactive” in each case.

`COc1cc(CC(C)N)cc2c1OCO2` (configuration not stated): the Potency entry in assay [1], in assay [2], in assay [3], in [4], in assay [5] and in assay [6] was “inactive” in each case. Further, the Potency entry in assay [7], in [9] and in [10] was “inactive” each time.

Turning to `COC(C)(C)CCC[C@H](C)C/C=C/C(C)=C/C(=O)OC(C)C`, the Potency entry in [1], in [2], in assay [3], in [4], in assay [5] and in assay [6] was “inactive” each time. The Potency result in assay [7], in assay [9] and in [10] was “inactive” in each case.

Consider `O=C(C(Cl)(Cl)Cl)C(Cl)(Cl)Cl`, for which the Potency entry in assay [1], in assay [2], in [3], in assay [4] and in assay [7] was “inactive” throughout.
